mIDH1 inhibitor: blocks human mutant IDH1 R132H enzyme; IDH1-R132H enzyme, NADPH consumption, diaphorase/resazurin fluorescence; Potency, µM (highest dose often 76.6 µM), for the others: at the highest dose activity change, negative = inhibition, hits mostly inhibitors; 390,000 tested, 0.093% active; AID 602179; also: % is scaled to controls: 0 for no effect and ±100 for the full control effect; nearly all actives have a fitted effect of over 65% in size
Target sequence (O75874 whole entry R132H, stated change not applied): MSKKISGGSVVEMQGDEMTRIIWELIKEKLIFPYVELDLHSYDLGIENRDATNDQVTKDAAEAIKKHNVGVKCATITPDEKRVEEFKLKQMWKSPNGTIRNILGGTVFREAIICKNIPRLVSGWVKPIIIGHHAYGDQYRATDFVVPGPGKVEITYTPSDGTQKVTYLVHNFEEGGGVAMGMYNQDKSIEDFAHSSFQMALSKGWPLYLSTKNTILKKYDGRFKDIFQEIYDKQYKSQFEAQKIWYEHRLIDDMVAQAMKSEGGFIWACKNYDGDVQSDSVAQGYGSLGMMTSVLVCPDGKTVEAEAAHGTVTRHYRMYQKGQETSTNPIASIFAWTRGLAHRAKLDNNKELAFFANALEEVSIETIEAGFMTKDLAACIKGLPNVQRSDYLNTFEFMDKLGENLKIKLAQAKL
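IDH1-R132H (0.5 ug/mL dispensed) in pH 7.5 Tris buffer was preincubated 30 min with compound, then given a substrate mix of 0.016 mM NADPH and 2 mM alpha-KG for 80 min at room temperature; remaining NADPH was read by diaphorase/resazurin fluorescence.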
ELG1 repair inh: ELG1-dependent DNA repair inhibition. HEK293T ELG1-luciferase reporter, luminescence, 16 h; DNA damage induced by 5-fluorouridine. 330,000 tested, 2.3% active. Potency, µM (top dose mostly 46.1 µM), without a hit: at the top dose activity change, negative = inhibition, hits mostly inhibitors; also: % is scaled to controls: 0 for no effect and ±100 for the full control effect; nearly all actives have a fitted effect of over 55% in size
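Step one: seed 2,000 cells per well. Step two: pin-transfer compound or DMSO alongside 5-fluorouridine. Step three: incubate 16 hr, 37 °C, 5% CO2. Step four: add ONE-Glo, wait 30 min, read luminescence.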
A549 viability: kills or reduces viability of A549 cells in Nrf2 counter-screen | A549 ARE-Fluc cells, CellTiter-Fluor viability, 18-24 h | Potency, µM (highest dose often 46 µM), for inactives: at the top dose activity change, negative = cytotoxicity, actives largely listed as inhibitors | 390,000 tested, 0.16% active | AID 504648; also: % is scaled to controls: 0 for no effect and ±100 for the full control effect
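Cytotoxicity counterscreen: CellTiter-Fluor fluorescence was measured in A549 ARE_Fluc cells after 18-24 h of compound exposure in a concentration series. The subsequent BugLite luminescent read reports ARE-luciferase activity.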
Nrf2 ARE act: activators of Nrf2 (ARE) signaling; AREc32 ARE-luciferase reporter (MCF7-derived line), luminescence, 24 h; Potency, µM (doses to about 46.1 µM), for inactives: top-dose activation, most hits filed as activators; 410,000 tested, 0.31% active; also: % of control where 0% means no effect; nearly all actives have a fitted effect of over 65% in size
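Quantitative high-throughput format: AREc32 reporter cells, 1000 per well, received compound by pin transfer and were incubated 24 hr at 37 deg C, 5% CO2, before Steady-Glo luminescence detection.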
Nrf2 block: Nrf2 pathway inhibition | A549 ARE-Fluc reporter, luciferase luminescence, 18-24 h | Potency, µM (top dose mostly 46 µM), for inactives: top-dose activity change, negative = inhibition, hits mostly inhibitors | 360,000 tested, 2.1% active; also: % is scaled to controls: 0 for no effect and ±100 for the full control effect; nearly all actives have a fitted effect of over 60% in size
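A549 ARE_Fluc cells, 5000/well, 5% FBS OPTI-MEM; compounds in dose-response, 18-24 h at 37 °C/5% CO2; CellTiter-Fluor viability read (Ex 405/Em 525), then BugLite luciferase luminescence = Nrf2 activity.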
* marks the source's active call; other numbers are inactive results; [ ] = dose if it differs, or a comment. This is a sample that favours compounds with a hit; in the whole collection about 3.8% have one here. Calls follow the shape of the dose curve; as a rule, active = well fitted curve in the direction sought with a large enough effect; inconclusive = small, poorly fitted or top-dose-only effect, or another doubt; inactive = no such curve, though single readings can be large; an effect the other way counts as inactive or inconclusive. Potency is read from the fitted curve at half-maximal effect.

For COc1ccccc1N1CCN(C(=O)CSc2nc3ccccc3c(=O)n2CC2CCCO2)CC1 (stereo not drawn) the results were mIDH1 inhibitor 8%, ELG1 repair inh 23µM*, Nrf2 ARE act 0% and Nrf2 block inconclusive.
CCCCNCCS(=O)(=O)NCc1ccc(OC)cc1 was read as mIDH1 inhibitor -4%, A549 viability 3%, Nrf2 ARE act -1% and Nrf2 block 21%.
For CCc1ccc(-c2cc(C(=O)N3N=C(C(F)F)CC3(O)C(F)F)c3ccccc3n2)cc1 (stereo not drawn) the results were mIDH1 inhibitor -4%, ELG1 repair inh inconclusive, A549 viability 23µM*, Nrf2 ARE act 4% and Nrf2 block 21µM*.
For COc1ccc(CNC(=O)CSc2ccc(Br)cc2)cc1OC the results were mIDH1 inhibitor 13%, ELG1 repair inh -9%, A549 viability 1%, Nrf2 ARE act -1% and Nrf2 block 23µM*.
For O=C(c1cc[n+]([O-])cc1)N1CCCC(N2CCN(c3cccc(C(F)(F)F)c3)CC2)C1 (stereo not drawn) the results were mIDH1 inhibitor 7%, ELG1 repair inh -19%, A549 viability 12%, Nrf2 ARE act 0% and Nrf2 block 7%.
Screening COc1ccc(-n2c(C)cc(C(=O)COC(=O)c3ccc(O)cc3O)c2C)cc1 returned mIDH1 inhibitor -2%, ELG1 repair inh inconclusive, A549 viability inconclusive, Nrf2 ARE act -1% and Nrf2 block 13µM*.
O=C(CCc1nc2ccccc2c(=O)[nH]1)NCCN1C(=O)S/C(=C\c2ccc(OC(F)F)cc2)C1=O was read as mIDH1 inhibitor 0%, A549 viability -1%, Nrf2 ARE act 4% and Nrf2 block inconclusive.
Screening O=C(Nc1ccc2c(c1)CCCN2C(=O)c1cccs1)c1cccc(C(F)(F)F)c1 returned mIDH1 inhibitor -7%, A549 viability -6% and Nrf2 ARE act -1%.
`CC(=O)CC(=O)NC(=NC1CCCCC1)Nc1nc(C)cc(C)n1` gave mIDH1 inhibitor -6%, ELG1 repair inh 10µM*, A549 viability -6%, Nrf2 ARE act 1% and Nrf2 block inconclusive.
CC1Cc2cc(S(=O)(=O)NCc3ccc(N(C)C)cc3)ccc2N1C(=O)C1CCC1 (stereo not drawn) was read as mIDH1 inhibitor 5%, A549 viability -2%, Nrf2 ARE act 5% and Nrf2 block 23µM*.
Screening Cc1ccccc1C(=O)Nc1cccc(C(=O)N/N=C/c2cc(Cl)cc([N+](=O)[O-])c2O)c1 returned mIDH1 inhibitor 6%, ELG1 repair inh inconclusive, A549 viability -14%, Nrf2 ARE act 1% and Nrf2 block inconclusive.
FC(F)(F)c1ccc(N2CCN(c3cc(-c4ccccc4)nc4ncnn34)CC2)nc1 was read as mIDH1 inhibitor -3%, ELG1 repair inh inconclusive, A549 viability inconclusive, Nrf2 ARE act 6% and Nrf2 block 15µM*.
`Cc1cccc(NC(=O)CSc2nc3ccccc3c3nc(CCc4c(C)n[nH]c4C)nn23)c1` gave mIDH1 inhibitor -22%, ELG1 repair inh inconclusive, A549 viability inconclusive, Nrf2 ARE act -1% and Nrf2 block 10µM*.
`Cc1nn(-c2ccccc2)c(N2CCCC2)c1/C=N/NC(=O)c1cc2ccccc2cc1O` gave mIDH1 inhibitor 4%, ELG1 repair inh inconclusive, A549 viability -5%, Nrf2 ARE act 0% and Nrf2 block -26%.
For O=C(/C=C/c1ccco1)Nc1cccc(S(=O)(=O)N2CCOCC2)c1 the results were mIDH1 inhibitor 0%, ELG1 repair inh 16%, A549 viability 4%, Nrf2 ARE act 5.6µM* and Nrf2 block 1%.
O=C1C(N2CCOCC2)=C(n2nnc3ccccc32)C(=O)c2ccccc21 was read as mIDH1 inhibitor 28%, ELG1 repair inh 2.6µM*, A549 viability 23µM*, Nrf2 ARE act -2% and Nrf2 block 23µM*.
COc1cccc(N/C(N)=N/c2nc(CSc3ccccn3)cc(=O)[nH]2)c1 was read as ELG1 repair inh -11%.
Cc1nc(N2CCN(c3ccccn3)CC2)c2c(C)c(C(=O)N3CCN(c4cccc(Cl)c4)CC3)sc2n1 was read as mIDH1 inhibitor -8%, ELG1 repair inh 12µM*, A549 viability -10%, Nrf2 ARE act -1% and Nrf2 block inconclusive.
Screening CCN(CC)S(=O)(=O)c1ccc(C)c(NC(=O)Cn2cnc3cc([N+](=O)[O-])ccc3c2=O)c1 returned mIDH1 inhibitor -8%, ELG1 repair inh 16µM*, A549 viability -1%, Nrf2 ARE act 3% and Nrf2 block inconclusive.
Screening O=C(c1cc(-c2ccccc2)nc2ccccc12)N1CCN(c2ccccc2O)CC1 returned mIDH1 inhibitor 5%, ELG1 repair inh 13µM*, A549 viability -25%, Nrf2 ARE act 8% and Nrf2 block inconclusive.
c1ccc(COc2ncnc3c2ncn3CCCNCc2ccc3c(c2)OCO3)cc1 was read as mIDH1 inhibitor 3%[38.3 µM], A549 viability 17%, Nrf2 ARE act 7% and Nrf2 block 16%.
Cc1cc(-c2ccc(N=Nc3c(S(=O)(=O)O)cc4cc(S(=O)(=O)O)cc(N)c4c3O)c(C)c2)ccc1N=Nc1c(S(=O)(=O)O)cc2cc(S(=O)(=O)O)cc(N)c2c1O was read as ELG1 repair inh 7.3µM*.
`O=C(NCc1cccs1)c1ccc(CSc2nc3cccnc3n2Cc2ccc(F)cc2)cc1` gave mIDH1 inhibitor -6%, A549 viability -19%, Nrf2 ARE act 1% and Nrf2 block 18µM*.
COc1cc(C)ccc1OCCSc1nc2ccc(NC(=O)c3ccc(F)cc3)cc2s1 was read as mIDH1 inhibitor 0%, A549 viability 5%, Nrf2 ARE act -1% and Nrf2 block 6%.
`Cc1cccc2cc(CN(CC3CCCO3)C(=S)Nc3ccccc3)c(=O)[nH]c12` (stereo not drawn) gave mIDH1 inhibitor 4%, ELG1 repair inh 16µM*, A549 viability 1%, Nrf2 ARE act 2% and Nrf2 block -7%.
COc1ccc(C(C)=O)cc1CSc1nnc(Nc2ccc(C)cc2)s1 was read as mIDH1 inhibitor 5%, ELG1 repair inh inconclusive, A549 viability -8%, Nrf2 ARE act 4% and Nrf2 block inconclusive.
Cn1c(C(=O)Nc2cccc(Cl)c2)cc2c(=O)n(C)c3ccccc3c21 was read as mIDH1 inhibitor 1%, A549 viability -3%, Nrf2 ARE act 0% and Nrf2 block 1%.
Screening O=C(c1ccc(Cl)c(S(=O)(=O)N2CCOCC2)c1)N1CCN(Cc2ccccc2)CC1 returned mIDH1 inhibitor 6%, ELG1 repair inh -7%, A549 viability -2%, Nrf2 ARE act 0% and Nrf2 block 16%.
